The results in this text go back to PubChem BioAssay AID651803 (National Center for Advancing Translational Sciences (NCATS), 2012).

Each structure is given as a SMILES string. Fewer than 10 of roughly 1,200 compounds were called active. Calls come from the whole dose curve; as a rule, active = well fitted curve in the direction sought with a large enough effect; inconclusive = small, poorly fitted or top-dose-only effect, or another doubt; inactive = no such curve, though single readings can be large or run the other way. A selection follows. Residues, ends and D or L forms follow the SMILES beside them.

Transcriptional regulator ERG (Homo sapiens), sequence (P11308 whole entry, looked up, the tested form may be a part): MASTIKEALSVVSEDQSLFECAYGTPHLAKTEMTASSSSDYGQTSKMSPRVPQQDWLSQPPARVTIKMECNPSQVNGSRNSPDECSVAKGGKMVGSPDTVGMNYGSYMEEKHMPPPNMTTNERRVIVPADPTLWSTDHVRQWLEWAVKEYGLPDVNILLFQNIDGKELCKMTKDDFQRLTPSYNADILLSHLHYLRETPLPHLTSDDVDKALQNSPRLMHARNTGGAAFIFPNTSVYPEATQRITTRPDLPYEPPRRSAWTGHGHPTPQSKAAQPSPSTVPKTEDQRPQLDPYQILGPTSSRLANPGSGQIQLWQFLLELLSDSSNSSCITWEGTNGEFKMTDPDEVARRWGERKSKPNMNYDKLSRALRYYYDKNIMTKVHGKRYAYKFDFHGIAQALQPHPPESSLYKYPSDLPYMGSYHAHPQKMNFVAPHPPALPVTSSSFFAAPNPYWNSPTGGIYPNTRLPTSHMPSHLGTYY

In the test the target is Transcriptional regulator ERG (Homo sapiens) (UniProt P11308). The experiment in a line: qHTS for Small Molecule Inhibitors of the ERG Ets/DNA interaction: TR assay against cherry picks. Conditions: ERG Ets domain-DNA fluorescence polarization, Texas red probe; series mostly up to 154 µM. An excerpt:
The Ets family of proteins is a family of ~30 conserved transcription factors defined by the presence of an ~85 amino acid domain referred to as the Ets domain, which mediates sequence-specific DNA binding to a core DNA element GGAA/T.The Ets family member ERG has been linked to several neoplasms. […] More extensive studies of the effects of over-expression of ERG in prostate cells have recently been carried out and have shown that over-expression of ERG results in increased invasion. […] We will carry out a high throughout screen to identify inhibitors of the interaction between ERG and DNA using a fluorescence polarization (FP) assay with a His-tagged ERG Ets domain and fluorescently-labeled DNA probes to develop small molecule inhibitors of this interaction as probes to test this hypothesis and lay the groundwork for the development of targeted therapies against ERG. This is the confirmation against the cherry picks in theprimary screening assay. NIH Molecular Libraries Probe Production Network [MLPCN] NIH Chemical Genomics Center [NCGC] Grant: NS066464 PI Name: John Bushweller, University of Virgina
1.5 ul of protein solution (1 uM ERG domain in 300mM KCl, 50mM Tris-HCl, 1mM EDTA, 1mM DTT, pH 7.5); 20 nl Control plate and compound library plate; 1.5 ul mixture of 5 nM Fluorescein-DNA and 100nM Texas-615-DNA solution in same buffer as above solution; measure fluorescence polarization sequentially for fluorescein (Excitation = 480 nm, Emission = 535s, 535p nm) and Texas red (Excitation = 555 nm, Emission = 632s, 632p nm).
Background: qHTS replaces the single test concentration by a dilution series.
In the case of `Cc1ccccc1OCc1nnc(SCC(=O)Nc2ccc(N3CCOCC3)c(Cl)c2)n1C`, the molecule was classed as inactive.

Consider `O=C(O)c1cc(O)c2c(c1)[C@H]([C@H]1c3cc(C(=O)O)cc(O)c3C(=O)c3c(O[C@@H]4O[C@H](CO)[C@@H](O)[C@H](O)[C@H]4O)cccc31)c1cccc(OC3O[C@H](CO)[C@@H](O)[C@H](O)[C@H]3O)c1C2=O` (stereo partly drawn), for which the outcome was inactive.

With `COc1ccccc1CN(C)C(=O)C(NC(=O)Cc1cccc2ccccc12)C(C)C` (stereo not drawn), the call was inactive.

For `O=C(CN1C=NS(=O)(=O)c2ccccc21)Nc1ccc(Br)cc1`, the result was inactive.

Consider `Cc1ccc(S(=O)(=O)NCC(=O)N(CC(=O)NCC2CCCO2)c2cccc(F)c2)cc1` (stereo not drawn), for which the molecule was called inactive.

For the molecule `Clc1ccc(SCc2nc3ccccc3[nH]2)cc1`, the molecule was classed as inactive.

For `CCc1n[nH]c(=S)n1/N=C/c1ccc(N(C)c2ccccc2)cc1`, the molecule was classed as inactive.

As to `CNC(=O)c1cccc(-n2c(C)nc3cccnc32)c1C`, the result was inactive.

Regarding `Cc1ccc(/C=C2\SC(N3CCCCC3)=NC2=O)cc1`, the outcome was inactive.

For the molecule `CCc1cccc(NC(=O)C2CCCN(S(=O)(=O)c3ccc4[nH]c(=O)ccc4c3)C2)c1` (stereo not drawn), the call was inactive.

`COc1ccc(-c2ccc(SCC(=O)NCc3ccc4c(c3)OCO4)nn2)cc1OC`: the molecule was called inactive.

Regarding `C=CCn1c(=O)[nH]c2cc(C(=O)N3CC=C(c4ccccc4)CC3)ccc2c1=O`, the result was inactive.

Turning to `COc1ccccc1CNC(=O)CCNC(=O)C1CCN(S(=O)(=O)c2ccccc2)CC1`, the result was inactive.

On to `Oc1ccc(Nc2ccc3ccccc3c2)cc1`, for which the molecule was called inactive.

As to `Cc1ccc(OCC(=O)OCC(=O)c2ccccc2)cc1C`, the molecule was called inactive.

With `CC(C)N1CCC(N2CCN(Cc3cccc4nonc34)CC2CCO)CC1` (stereo not drawn), the call was inactive.

`O=C(O)CNC(=O)/C(=C\c1ccc2c(c1)OCO2)NC(=O)c1ccc(Br)cc1`: the call was inactive.

As for `O=C(COc1coc(CN2CCCc3ccccc32)cc1=O)Nc1cccc([N+](=O)[O-])c1`, the call was inactive.

Consider `COc1cccc(CC2(CO)CCN(S(=O)(=O)N(C)C)CC2)c1`, for which the molecule was classed as inactive.

Take `CCOc1cc(C2c3c(oc4ccccc4c3=O)C(=O)N2Cc2ccc(OC)cc2)ccc1O` (stereo not drawn): the outcome was inactive.

Turning to `Cc1cccc(-c2oc3ccccc3c2-c2ccc3c(c2)OCO3)c1`, the result was inactive.

In the case of `Cc1ncc([N+](=O)[O-])n1CC(=O)N/N=C/c1ccc(F)cc1`, the molecule was called inactive.

As for `Cc1ccc(C(=O)Nc2ccc(C(=O)N/N=C/c3c[nH]c4ccccc34)cc2)cc1`, the molecule was classed as inactive.

As to `Cc1ccc(/C=C2\Sc3ccccc3C2=O)s1`, the molecule was classed as inactive.

Regarding `COc1ccc([C@@H](NC(=O)OC(C)(C)C)C(=O)OC(C)(C)C)cc1`, the outcome was inactive.

On to `O=c1ccc(-c2ccc(S(=O)(=O)Nc3cccc(Br)c3)o2)n[nH]1`, for which the call was inactive.

As to `Nn1c(Cc2ccccc2)nc2sc3c(c2c1=O)CCC3`, the result was inactive.

As to `CCCN(CCC)Cc1c(C(=O)N/N=C/c2cccs2)nnn1-c1nonc1N`, the molecule was called inactive.

Regarding `Cn1c(CNC(=O)CNC(=O)c2ccc(C(C)(C)C)cc2)cc(=O)n(C)c1=O`, the result was inactive.

For the molecule `C/C(=N\Nc1ccc(C#N)cc1[N+](=O)[O-])c1ccc(C)o1`, the result was inactive.

For `CC(=O)Nc1ccc(NC(=O)C(C)OC(=O)C2CCN(S(=O)(=O)c3ccc4c(c3)OCCO4)CC2)cc1` (stereo not drawn), the outcome was inactive.

For `CCS(=O)(=O)N1CCC(C(=O)OCC(=O)c2ccc(Br)cc2)CC1`, the outcome was inactive.

For `Cn1c(SCC(=O)N2CCN(C(=O)c3ccco3)CC2)nnc1-c1ccc(NS(C)(=O)=O)cc1`, the call was inactive.

Turning to `CCOC(=O)N1CCC(NC(=O)Cc2ccccc2)CC1`, the call was inactive.

As to `CC(=O)NC(Cc1ccccc1)C(=O)NC(Cc1ccccc1)C(=O)O` (stereo not drawn) (Ac-Phe-Phe-OH; configuration not given here), the molecule was called inactive.

Regarding `COc1ccccc1C(=O)Nn1c(-c2cccs2)nc2ccccc2c1=O`, the call was inactive.

As to `Cc1c(OC(C(=O)O)c2ccccc2)ccc2c(-c3ccccc3)cc(=O)oc12` (stereo not drawn), the call was inactive.

For the molecule `COc1cc(C(=O)Cc2nc3ccccc3n2C)cc(OC)c1OC`, the molecule was called inactive.

Consider `CC(=O)Nc1ccc(NC(=O)Nc2ccc(C)cc2C)cc1`, for which the result was inactive.

`CCOc1ccc(N/C(SCc2cccc([N+](=O)[O-])c2)=C(/C#N)C(N)=O)cc1`: the call was inactive.

Consider `CC(C)(C)SC(=O)CC1NS(=O)(=O)OC2CCCCC12` (stereo not drawn), for which the result was inactive.

On to `Cc1cccn2c(=O)cc(COc3ccc(NC(=O)C(C)C)cc3)nc12`, for which the outcome was inactive.

In the case of `CCc1nnc2c(N3CCN(c4cccc(C(F)(F)F)c4)CC3)nc3ccccc3n12`, the call was inactive.

As for `COC(=O)c1ccc2c(=O)n(CCN3CCOCC3)c(SCC(=O)Nc3ccc(OC)cc3OC)nc2c1`, the result was inactive.

With `COc1ccc(S(=O)(=O)N2CCc3ccccc32)cc1C(=O)N(CC(C)C)C1CCS(=O)(=O)C1` (stereo not drawn), the molecule was called inactive.

Take `FC(F)(F)COc1cc(-c2nnc(SCc3ccccc3)n2Cc2ccco2)cc(OCC(F)(F)F)n1`: the call was inactive.

Turning to `N/C(=N\c1nc2ccccc2o1)NC(=O)c1cccc(Br)c1`, the molecule was classed as inactive.

Consider `Cc1ccccc1OCC(=O)Nc1ccc2[nH]ncc2c1`, for which the molecule was classed as inactive.

As for `CCN1CCN(CCCN(Cc2cccs2)C(=S)Nc2ccccc2C)CC1`, the result was inactive.

For `Nc1ccc2nc3c(=O)n(CCc4ccccc4)c(=O)[nH]c3nc2c1`, the molecule was classed as inactive.

With `CCOC(=O)C1=C(C)N(C[C@@H]2CC[C@@H](Cc3ccc(-c4ccccc4)cc3)O2)C(=O)NC1c1ccc([N+](=O)[O-])cc1` (stereo partly drawn), the call was inactive.

Regarding `COc1cc(/C=C/C(=O)OCC(=O)NC(=O)NC2CCCCC2C)ccc1OC(F)F` (stereo not drawn), the call was inactive.

Regarding `O=S(=O)(NCCC1=CCCCC1)c1ccc(OC(F)(F)F)cc1`, the call was inactive.

Consider `CCN1C(=O)CSc2ccc(C(=O)NC3CCCCC3)cc21`, for which the result was inactive.

For `COc1ccc(C2(C(=O)Nc3ccc(OC)cc3OC)CCCC2)cc1`, the molecule was called inactive.

In the case of `CC1COc2ccccc2N1S(=O)(=O)c1ccc(Cl)cc1` (stereo not drawn), the call was inactive.

On to `CCOC(=O)C1CCN(C(=O)c2cccc(S(=O)(=O)N3CCCc4ccccc43)c2)CC1`, for which the molecule was called inactive.

For the molecule `O=C(Nc1cc2c(cc1Cl)-c1ccc([N+](=O)[O-])cc1C2=NO)C(F)(F)F`, the outcome was inactive.

On to `CC(C)C(C(=O)O)N1CCS(=O)(=O)CC1` (stereo not drawn), for which the molecule was called inactive.

`CCN(CC)c1ccc2cc(-c3nc(-c4cc(OC)c(OC)c(OC)c4)no3)c(=O)oc2c1`: the molecule was classed as inactive.

In the case of `CCOC(=O)c1ccc(NC(=O)c2cn(-c3ccccc3)nc2-c2ccc(OC)c(OC)c2)cc1`, the molecule was called inactive.

For `CC(OC(=O)C1CCN(S(=O)(=O)c2ccccc2C(F)(F)F)CC1)C(=O)N(C)Cc1ccccc1` (stereo not drawn), the call was inactive.

For the molecule `CCOc1ccc(NC(=O)Cc2c(C(=O)O)n(C)c3ccccc23)cc1`, the molecule was classed as inactive.

As to `CN(CC(=O)NC(=O)NC1CCCCC1)CC(=O)Nc1ccc(Cl)cc1`, the result was inactive.

On to `NC(=O)Nc1ccc(C(=O)OCC(=O)NC2CCCc3ccccc32)cc1` (stereo not drawn), for which the result was inactive.

In the case of `Cc1ccccc1S(=O)(=O)N(CC(O)CN1C(=O)NC(C)(C)C1=O)c1ccccc1` (stereo not drawn), the outcome was inactive.

`Cn1cc2c(=O)n(/N=C/c3ccccc3)cnc2n1`: the molecule was called inactive.

Turning to `O=C(O)CN1C(=O)C(=O)N(Cc2ccc(C(F)(F)F)cc2)C1=O`, the molecule was called inactive.

For `Cn1cccc1C(=O)OCC(=O)Nc1ccc2[nH]c(=O)[nH]c2c1`, the molecule was classed as inactive.

Regarding `CCC(C)NCCOc1ccc(C)cc1[N+](=O)[O-]` (stereo not drawn), the result was inactive.

Consider `CC(C)n1c(SCc2ccccc2F)nc2c1c(=O)n(C)c(=O)n2C`, for which the molecule was classed as inactive.

In the case of `CCc1ccc2c(c1)c(=O)c(C(=O)c1ccc(C)cc1)cn2CC(=O)Nc1ccccc1C`, the molecule was classed as inactive.

With `COc1ccc(C(=O)N2CCc3ccc(NC(=O)c4ccccn4)cc3C2)cc1F`, the result was inactive.

For the molecule `CCN(CC(=O)Nc1ccc(N2CCOCC2)cc1)CC(=O)NC(C)(C)C`, the molecule was classed as inactive.

For `Cc1ccc(C)c(N(CC(=O)NCc2ccco2)C(=O)CNS(=O)(=O)c2ccc(F)cc2)c1`, the result was inactive.

Turning to `O=C(OCC(=O)N1CCN(c2ccccc2)CC1)c1cccc([N+](=O)[O-])c1`, the outcome was inactive.

Take `O=C(Nc1ccc(NS(=O)(=O)c2ccc([N+](=O)[O-])cc2)cc1)c1ccco1`: the result was inactive.

Regarding `Oc1ccccc1CN1CCCC(N2CCN(c3cccc(C(F)(F)F)c3)CC2)C1` (stereo not drawn), the molecule was called inactive.

In the case of `O=C(NNC(=O)c1sccc1-n1cccc1)Nc1ccccc1`, the outcome was inactive.

Take `CCOC(=O)c1c(NC(=O)C(C)Sc2cn(CCNC(=O)c3ccc(OC)c(OC)c3)c3ccccc23)sc2c1CCC2` (stereo not drawn): the molecule was called inactive.

With `CC(=O)NCc1ccc(S(=O)(=O)N2CCN(c3ccccn3)CC2)cc1`, the call was inactive.

As for `CN(C(=O)COC(=O)c1cc(S(=O)(=O)N2CCOCC2)ccc1F)C1CCS(=O)(=O)C1` (stereo not drawn), the molecule was classed as inactive.

Regarding `Cn1c(SCc2nnc(-c3ccccc3)o2)nc2ccccc21`, the result was inactive.

For `COc1cccc(OC)c1C(=O)Nn1c(-c2cccs2)nc2ccccc2c1=O`, the result was inactive.

With `Cc1cc(C)c2nc(NC(=O)[C@@H](NC(=O)c3cccc(S(=O)(=O)N4CCOCC4)c3)C(C)C)sc2c1`, the molecule was classed as inactive.

On to `S=C(NCCc1ccccc1)Nc1ccc(Cl)cc1Cl`, for which the molecule was classed as inactive.

With `CN(C)Cc1cc2ccccc2c2c1COC2`, the call was inactive.

In the case of `O=C(NCC1CCN(S(=O)(=O)c2ccccc2)CC1)Nc1ccc(F)cc1`, the outcome was inactive.

In the case of `O=C1/C(=C/c2cccs2)Sc2ccccc21`, the molecule was called inactive.

As to `Cc1ccc(N(CC(=O)NC2CCCC2)C(=O)CNC(=O)c2cccs2)c(C)c1`, the result was inactive.

For `COc1ccc(N(C(=O)c2snc(C(N)=O)c2N)C(C(=O)NCC2CCCO2)c2ccc3ncccc3c2)cc1OC` (stereo not drawn), the molecule was called inactive.

On to `Cc1ccc(-c2[nH]c(-c3ccc(C(=O)O)cc3)nc2-c2ccccc2)cc1`, for which the result was inactive.

As for `Cc1ccccc1OCc1nc(-c2ccc(NC(=O)c3ccc4c(c3)OCO4)cc2)no1`, the result was inactive.

For `CCOCCCNCC(=O)Nc1ccc(S(=O)(=O)NC(C)CC)cc1` (stereo not drawn), the molecule was classed as inactive.

As to `CC1CCN(C(=O)COC(=O)c2ccc(=O)n(Cc3ccccc3)n2)CC1`, the call was inactive.

`C=CCN1C(=O)c2ccc(C(=O)Nc3ccccn3)cc2C1=O`: the molecule was called inactive.

For the molecule `Cc1cccc(NC(=O)c2cc3ccccc3nc2C)c1`, the call was inactive.

`CC(=O)Nc1ccc(S(=O)(=O)N[C@@H](C)C(=O)N2CCN(C/C=C/c3ccccc3)CC2)cc1`: the call was inactive.
